Experiments:
Assay in all cases: PBM binding z-score (relative to random genomic background probes); higher = stronger binding; sequences stand for … in GC…GCGATTGACAGCGTAGAATGAAGG
[1] = system: RARb homodimer (NR concentration 270 nM)
Method in brief: (§1)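 Each nuclear receptor dimer, without ligand, was incubated for 1 h on custom Agilent 4×180K protein-binding microarrays. Binding was detected with antibodies against each partner (one per run), and scanned fluorescence was regression-normalized. The binding z-scores are referenced to random human genomic background probes.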

[2] = system: RARg:RXRa (NR concentration 270 nM, RXRa partner concentration 90 nM)
Method in brief: as §1

[3] = system: RARg homodimer (NR concentration 270 nM)
Method in brief: as §1

[4] = system: RXRa DBDmut IVT, anti-RXR (DBD mutation: RXRa K156A/R161A, NR concentration 90 nM)
Method in brief: as §1

[5] = system: RXRa homodimer (NR concentration 180 nM)
Method in brief: as §1

[6] = system: THRa:RXRa (NR concentration 90 nM, RXRa partner concentration 90 nM)
Method in brief: as §1

[7] = system: THRa homodimer (NR concentration 90 nM)
Method in brief: as §1

[8] = system: VDR homodimer (NR concentration 270 nM)
Method in brief: as §1

Sequence | PBM binding z-score [1] | PBM binding z-score [2] | PBM binding z-score [3] | PBM binding z-score [4] | PBM binding z-score [5] | PBM binding z-score [6] | PBM binding z-score [7] | PBM binding z-score [8]
CAAACTAGGTCAAGGGCAAAGTCGGTTTGTGCCA | 4.17 | 3.94 | 4.68 | 2.01 | 3.06 | 3.27 | 1.43 | 1.79
GGAACGAGGGCATTCGAGTTGATAGGATGGCGAT | 0.729 | 1.11 | 1.28 | 3.32 | 0.734 | 3.21 | -0.299 | 2.9
CAAACTAGGTCAAGAGGTCAAAGACCGCTTCCCG | 5.76 | 8.18 | 7.8 | 2.18 | 8.47 | 4.39 | 2.18 | 3.76
CGAACTAGGTCATCCAGGAGAGTGAATACATTGA | 2.87 | 3.87 | 4.68 | 2.19 | 2.84 | 2.93 | 0.976 | 0.755
AGTCAACGTTCAGGACGAGGTAACGTAAAGCACG | -0.0275 | 0.297 | 0.412 | -0.658 | 0.0619 | 2.08 | 1.42 | -0.0352
CCTACTGGGCCACGAAAGGTCATTAATTCAGTGA | 4.39 | 4.33 | 3.75 | 0.737 | 4.52 | 3.67 | 1.04 | 2.25
TGAATGAGGTTATTAGATCAGGGAACGTTGCAAA | 0.387 | 1.36 | 0.893 | 1.46 | 1.66 | 2 | 0.756 | 0.942
